Measurements published in PubChem BioAssay AID1159580 (chemical genetic matrix, 2015).
Several values for one entry are separate records, joined by “and”; a condition that tells them apart may be missing. Equal values may be shown once. Among all 5,500 compounds or so, about 2,000 (36%) were called active. About 18% were inconclusive and are not listed. Rule as the data show it: active = normalized growth mostly below about 0.91 (no sharp cut-off); inconclusive = no clear call, values can overlap the other calls; inactive = mostly above about 0.92. The list shows a part of the results. A structure can be active in one record and inactive in another.

Assay: chemical genetic growth profiling, strain panel (AID 1159580);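 also: tested at 20 µM; growth read once vehicle control cultures reached saturation at 30 °C; 1 = growth at the plate median or of vehicle wells; lower values mean less growth of the strain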
Conditions: S. cerevisiae deletion strains, growth OD

Measured: normalized growth

Cc1ccc(Cl)c(Nc2ccccc2C(=O)O)c1Cl
0.664 (active) and 0.986 (inactive): locus YJL095W, strain BCK1, stronger effect = lower value
0.879 (active) and 0.942 (inactive): locus YDR150W, strain NUM1, stronger effect = lower value
active: locus YAL026C, strain drs2, stronger effect = lower value 0.787 | locus YAL030W, strain snc1, stronger effect = lower value 0.876 | locus YBL061C, strain skt5, stronger effect = lower value 0.884 | locus YBR009C, strain hhf1, stronger effect = lower value 0.856 | locus YBR023C, strain chs3, stronger effect = lower value 0.852 | locus YBR171W, strain sec66, stronger effect = lower value 0.817 | locus YBR229C, strain ROT2, stronger effect = lower value 0.884 | locus YBR231C, strain swc5, stronger effect = lower value 0.885 | locus YBR279W, strain paf1, stronger effect = lower value 0.867 | locus YCL011C, strain gbp2, stronger effect = lower value 0.852 | locus YCL016C, strain dcc1, stronger effect = lower value 0.818 | locus YCL029C, strain bik1, stronger effect = lower value 0.887 | locus YCL061C, strain MRC1, stronger effect = lower value 0.891 | locus YCL069W, strain vba3, stronger effect = lower value 0.866 | locus YCR088W, strain abp1, stronger effect = lower value 0.876 | locus YDL005C, strain med2, stronger effect = lower value 0.895 | locus YDL040C, strain nat1, stronger effect = lower value 0.894 | locus YDL192W, strain arf1, stronger effect = lower value 0.824 | locus YDR001C, strain nth1, stronger effect = lower value 0.871 | locus YDR101C, strain arx1, stronger effect = lower value 0.906 | locus YDR137W, strain rgp1, stronger effect = lower value 0.455 | locus YDR159W, strain sac3, stronger effect = lower value 0.766 | locus YDR162C, strain NBP2, stronger effect = lower value 0.794 | locus YDR297W, strain sur2, stronger effect = lower value 0.908 | locus YDR318W, strain mcm21, stronger effect = lower value 0.83 | locus YDR334W, strain swr1, stronger effect = lower value 0.879 | locus YDR335W, strain msn5, stronger effect = lower value 0.896 | locus YDR388W, stronger effect = lower value 0.87 | locus YDR392W, strain spt3, stronger effect = lower value 0.188 | locus YDR502C, strain sam2, stronger effect = lower value 0.835 | locus YEL003W, strain gim4, stronger effect = lower value 0.904 | locus YEL037C, strain rad23, stronger effect = lower value 0.901 | locus YEL061C, strain CIN8 (second series), stronger effect = lower value 0.885 | locus YEL061C, strain CIN8, stronger effect = lower value 0.888 | locus YER015W, strain faa2, stronger effect = lower value 0.926 | locus YER016W, strain bim1, stronger effect = lower value 0.91 | locus YER110C, stronger effect = lower value 0.866 | locus YER111C, strain swi4, stronger effect = lower value 0.876 | locus YER155C, strain BEM2 (second series), stronger effect = lower value 0.644 | locus YER155C, strain BEM2, stronger effect = lower value 0.839 | locus YGL086W, strain mad1, stronger effect = lower value 0.905 | locus YGL167C, strain pmr1, stronger effect = lower value 0.829 | locus YGL173C, strain kem1, stronger effect = lower value 0.85 | locus YGL227W, strain vid30, stronger effect = lower value 0.906 | locus YGL253W, strain hxk2, stronger effect = lower value 0.81 | locus YGR135W, strain pre9, stronger effect = lower value 0.795 | locus YHR013C, strain ard1, stronger effect = lower value 0.793 | locus YHR027C, strain rpn1, stronger effect = lower value 0.903 | locus YHR079C, strain IRE1 (second series), stronger effect = lower value 0.876 | locus YHR094C, strain hxt1, stronger effect = lower value 0.869 | locus YHR129C, strain ARP1, stronger effect = lower value 0.91 | locus YHR142W, strain chs7, stronger effect = lower value 0.737 | locus YHR200W, strain rpn10, stronger effect = lower value 0.882 | locus YIR030C, strain dcg1, stronger effect = lower value 0.868 | locus YJL092W, strain hpr5, stronger effect = lower value 0.872 | locus YJL095W, strain BCK1 (second series), stronger effect = lower value 0.822 | locus YJL129C, strain trk1, stronger effect = lower value 0.644 | locus YJL134W, strain LCB3, stronger effect = lower value 0.906 | locus YJL154C, strain vps35, stronger effect = lower value 0.891 | locus YJL164C, strain tpk1, stronger effect = lower value 0.866 | locus YJL166W, strain qcr8, stronger effect = lower value 0.864 | locus YJL168C, strain set2, stronger effect = lower value 0.892 | locus YJL187C, strain SWE1, stronger effect = lower value 0.891
0.901 (active) and 0.983 (inactive): locus YHR030C, strain SLT2, stronger effect = lower value
inactive: locus YAL013W, strain DEP1, stronger effect = lower value 0.938 | locus YAL021C, strain ccr4, stronger effect = lower value 0.917 | locus YAL040C, strain CLN3, stronger effect = lower value 0.916 | locus YBR021W, strain FUR4, stronger effect = lower value 0.954 | locus YCL061C, strain MRC1 (second series), stronger effect = lower value 0.965 | locus YDL035C, strain GPR1, stronger effect = lower value 0.939 | locus YDL074C, strain BRE1, stronger effect = lower value 0.799 | locus YDL101C, strain DUN1, stronger effect = lower value 0.957 | locus YDL185W, strain tfp1, stronger effect = lower value 0.953 | locus YDR069C, strain doa4, stronger effect = lower value 0.928 | locus YDR195W, strain ref2 1.11 | locus YDR363W, strain ESC2, stronger effect = lower value 0.985 | locus YER002W, strain NOP16, stronger effect = lower value 0.926 | locus YER167W, strain BCK2, stronger effect = lower value 0.905 | locus YFR010W, strain ubp6, stronger effect = lower value 0.931 | locus YGL078C, strain dbp3, stronger effect = lower value 0.969 | locus YGL240W, strain doc1, stronger effect = lower value 0.91 | locus YGL248W, strain PDE1, stronger effect = lower value 0.899 | locus YGR078C, strain PAC10, stronger effect = lower value 0.926 | locus YGR229C, strain SMI1, stronger effect = lower value 0.841 | locus YGR252W, strain gcn5, stronger effect = lower value 0.834 | locus YHR079C, strain IRE1, stronger effect = lower value 1.03 | locus YIL066C, strain RNR3, stronger effect = lower value 0.881 | locus YIL073C, strain SPO22, stronger effect = lower value 0.735 | locus YIL125W, strain kgd1, stronger effect = lower value 0.981 | locus YJL115W, strain asf1, stronger effect = lower value 0.934 | locus YJL187C, strain SWE1 (second series), stronger effect = lower value 0.897 | locus YJR043C, strain POL32, stronger effect = lower value 0.956
